Screening results from PubChem.
VP16 counter: inhibits Gal4-VP16 luciferase reporter, ROR gamma counter-screen. 310,000 tested, 3.5% active. Drosophila S2 Gal4-VP16 UAS-luciferase, luminescence, 20 h. AID 2546. Potency, µM (titrated, usually from 53.6 µM), for the others: at the highest dose activity, negative = inhibition, actives largely listed as inhibitors;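 note: Gal4-VP16 expression switched on by copper sulfate through the metallothionein promoter; nearly all actives have a fitted effect of over 50% in size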
TDP1 cell CPT: growth inhibition of DT40 Tdp1-/-;hTDP1 cells with camptothecin (screen for TDP1 inhibitors). 420,000 tested, 12% active. chicken DT40 Tdp1-/-;hTDP1 cells + 20 nM CPT, ATP luminescence, 48 h. Potency, µM (titrated, usually from 46.2 µM), inactives show top-dose activity change, negative = growth inhibition, usual class: inhibitors; note: nearly all actives have a fitted effect of over 55% in size
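Chicken DT40 Tdp1-/- cells complemented with human TDP1, 400 cells/well, exposed to compounds plus 20 nM camptothecin for at least 48 h at 37 C; viability read as ATP content by CellTiter-Glo luminescence.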
TDP1 block: TDP1 (human) enzyme inhibition. recombinant TDP1, AlphaScreen DNA substrate cleavage. Potency, µM (series often up to 130 µM), for inactives: at the highest dose activity change, negative = inhibition, usual class: inhibitors. 350,000 tested, 0.28% active; note: nearly all actives have a fitted effect of over 40% in size
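AlphaScreen read-out: signal falls as enzyme removes the 3' tyrosine-FITC from a 5'-biotinylated DNA oligo (15 nM, 5 min, RT). Enzyme was E. coli-made recombinant Tdp1 at 1 nM, exposed to compound for 15 min beforehand; beads 10 ug/ml, 10 min.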
DT40 TDP1 no CPT: qHTS for Inhibitors of human tyrosyl-DNA phosphodiesterase 1 (TDP1): qHTS in cells in absence of CPT. Potency, µM (titrated, usually from 46.2 µM), without a hit: at the highest dose activity change, negative = growth inhibition, usual class: inhibitors. AID 686978, 2013. DT40 Tdp1-/- hTDP1 cells, no CPT, ATP luminescence, 48 h. 420,000 tested, 15% active; note: nearly all actives have a fitted effect of over 55% in size
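Camptothecin absent (DMSO only). Human TDP1-complemented DT40 knockout cells, 400 cells/well, 37 °C for minimum 48 hr; ATP measured via CellTiter-Glo, 30 min dark incubation, luminescence.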
RORg inh: blocks mouse ROR gamma transcriptional activity; P51450; Drosophila S2 Gal4-RORgamma UAS-luciferase reporter, 20 h; Potency, µM (top dose mostly 53.6 µM), for inactives: at the highest dose activity change, negative = inhibition, hits mostly inhibitors; 310,000 tested, 5.4% active; note: nearly all actives have a fitted effect of over 60% in size
Target sequence (P51450 whole entry, looked up, the tested form may be a part): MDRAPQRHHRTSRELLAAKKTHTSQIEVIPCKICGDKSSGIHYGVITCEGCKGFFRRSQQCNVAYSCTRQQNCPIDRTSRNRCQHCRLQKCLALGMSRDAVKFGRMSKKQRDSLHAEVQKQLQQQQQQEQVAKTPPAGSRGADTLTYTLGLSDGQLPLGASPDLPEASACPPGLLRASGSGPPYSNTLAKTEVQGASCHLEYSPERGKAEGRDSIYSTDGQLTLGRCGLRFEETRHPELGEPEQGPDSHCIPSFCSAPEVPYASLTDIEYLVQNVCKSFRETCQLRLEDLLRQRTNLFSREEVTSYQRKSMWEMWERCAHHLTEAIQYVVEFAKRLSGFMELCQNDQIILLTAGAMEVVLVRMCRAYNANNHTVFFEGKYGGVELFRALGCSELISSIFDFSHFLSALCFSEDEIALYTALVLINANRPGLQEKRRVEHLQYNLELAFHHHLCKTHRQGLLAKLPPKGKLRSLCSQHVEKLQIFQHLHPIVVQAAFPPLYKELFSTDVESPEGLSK
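A Gal4/UAS one-hybrid system in insect cells: metallothionein-promoter Gal4–ROR gamma fusion plus Photinus luciferase reporter. Copper sulfate 700 uM final, 20 hr ambient incubation, luminescent detection after 10 min with reagent.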
Starred values were filed as active, the others as inactive; ? = inconclusive; nt = no result shown; [ ] = dose if it differs, or a comment. Compounds with a hit are over-represented: about 19% of the library has one in this group of screens. Calls come from the whole dose curve; as a rule, active = well fitted curve in the direction sought with a large enough effect; inconclusive = small, poorly fitted or top-dose-only effect, or another doubt; inactive = no such curve, though single readings can be large; an effect the other way counts as inactive or inconclusive. % is set by controls: 0 for no effect and ±100 for the full control effect; potency is the fitted concentration of half-maximal effect.

SMILES | VP16 counter | TDP1 cell CPT | TDP1 block | DT40 TDP1 no CPT | RORg inh
O=C(Nc1nc(-c2ccccc2)cs1)C1CCCN(S(=O)(=O)c2ccccc2)C1 (stereo unspecified) | 7% | 6.5µM* | -3% | 6.5µM* | 21%
N#C/C(=N\Nc1ccc([N+](=O)[O-])cc1)C(=N)N1CCOCC1 | -24% | 6% | 3% | -16% | 3%
Cc1cccc(C)c1N1CCN(c2ccc3nnc(C(F)(F)F)n3n2)CC1 | 7% | 21µM* | 7% | 21µM* | -16%
Cn1c(=O)c(C(=O)NCc2ccc(Cl)cc2)c(O)c2ccccc21 | -13% | ? | nt | ? | -29%
CN(C(=O)c1ccccc1OCc1ccc(Cl)cc1)c1ccccc1 | -6% | ? | 7% | ? | 104%
CCOc1ccccc1NC(=O)/C(C#N)=C/c1c(C)nn(-c2ccc(F)cc2)c1Cl | -10% | 13µM* | -1% | -20% | 0%
O=C(c1ccc(S(=O)(=O)N2CCCCC2)cc1)N1CCN=C1SCc1cccnc1 | 6% | 16µM* | -2% | ? | 5%
Cc1cc(C)cc(CC(Cc2nc3ccccc3[nH]2)c2nc3ccccc3[nH]2)c1 (stereo unspecified) | 11µM* | ? | 6% | 26µM* | 11µM*
CNC(=O)C1CC(=O)N(Cc2ccc(OC)c(OC)c2)C(=Nc2ccc(OC)cc2)S1 (stereo unspecified) | -7% | -6% | 2% | -14% | 4%
CC(CCCN1CCCC1)Nc1ccnc2cc(Cl)ccc12 (stereo unspecified) | nt | ? | nt | 23µM* | nt
N=C1C(c2nc3ccccc3s2)=C(O)CN1C1CCCCC1 | 4% | 7% | -7% | -14% | 6%
Cc1nn(-c2ccccc2)nc1C(=O)NNC(=O)c1cccc2ccccc12 | -2% | -22% | 7% | ? | -1%
CCOc1cc(-c2nnc(SCC(=O)NCc3ccc(C)cc3)nc2-c2ccc(OC)c(OCC)c2)ccc1OC | nt | ? | 0% | ? | nt
CC(C)(C)c1ccc(CC(=O)N2CCC2(C)C(=O)Nc2cnc3ccccc3c2)cc1 (stereo unspecified) | nt | 21µM* | nt | 12µM* | nt
O=C(N/N=C1\CC(c2ccccc2)Oc2ccccc21)c1ccccn1 (stereo unspecified) | -8% | -3% | 5% | -9% | ?
O=C(C[C@H]1C/C=C\C[C@@H](Cc2ccc(F)cc2)C(=O)OC[C@H]2CCCN2C1=O)N[C@@H](CO)Cc1ccccc1 | nt | ? | 0% | ? | nt
C/C(=N\NC(N)=O)C1(C)CCCCC1 | -15% | -4% | 1% | -5% | 2%
Cc1nn(C(=O)c2ccco2)c(C)c1Sc1ccc(Cl)cc1 | -3% | 4% | 0% | 7% | 3%
Cc1cc(Cl)ccc1OCCCC(=O)NNC(=O)c1ccncc1 | nt | -5% | 0% | 3% | nt
Cc1cccc(C)c1NC(=O)CN1CCN(C(=O)CNC(=O)Cc2cccc3ccccc23)CC1 | nt | ? | nt | 15µM* | nt
O=C(COc1ccccc1)Nc1ccc(S(=O)(=O)N(Cc2ccccc2)c2ccccc2)cc1 | nt | ? | 6% | 15µM* | nt
CCCCCCn1c(=O)[nH]c2c(c1=O)CCC2 | -6% | 11% | nt | 1% | 17%
O=C(NNc1cc(C(F)(F)F)nc2ccccc12)Nc1cccc(Cl)c1 | 6% | ? | nt | 16µM* | ?
Cc1ccc(CN2C(=O)C(C)Nc3ncnc(N4CCN(c5ccccn5)CC4)c32)cc1 (stereo unspecified) | nt | ? | 0% | 18µM* | nt
CCCCN(C)S(=O)(=O)c1ccc(C(=O)Nc2nnc(C3=COCCO3)o2)cc1 | 1.8µM* | ? | 9% | ? | 0.71µM*
SMILES | VP16 counter | TDP1 cell CPT | TDP1 block | DT40 TDP1 no CPT | RORg inh
COc1ccc(-n2nnnc2C2CCN(S(=O)(=O)c3cccc(Cl)c3C)CC2)cc1 | nt | 21µM* | -2% | 26µM* | nt
Cc1ccc(C(=O)O/N=C(\N)c2ccccn2)c(Cl)c1 | 2.8µM* | ? | nt | ? | 0.71µM*
COc1ccc(C(=O)Nc2ccc3nc4c(c(Nc5ccccc5OC)c3c2)CCCC4)c(OC)c1 | nt | 3.7µM* | 12% | 3.3µM* | nt
COc1ccc(N(Cc2cc3ccc(C)cc3[nH]c2=O)C(=O)C2CCCO2)cc1 (stereo unspecified) | 5% | -3% | nt | -3% | 12%
COc1ccc2c(c1)c(=O)c(C(=O)c1ccc(F)cc1)cn2CC(=O)Nc1ccc(F)cc1 | -6% | ? | 7% | ? | -3%
COc1cc(NC(=O)Cn2ncc(Cl)c(Cl)c2=O)c(C)cc1[N+](=O)[O-] | 7.1µM* | 2.9µM* | -1% | 4.6µM* | 2µM*
COc1cc(C(=O)Nc2ccc(Cl)c(-c3nc4ncccc4o3)c2)cc(OC)c1OC | nt | 21µM* | 0% | 16µM* | nt
NC(=O)CC(NC(=O)OCc1ccccc1)C(=O)O (stereo unspecified) | -5% | -3% | 2% | 5% | 4%
COc1cccc(-n2cc(CNCc3c(C(=O)N(C)C)nc4ccc(Cl)cn34)cn2)c1 | -10% | ? | -4% | 15µM* | 13%
COc1cc(NC(=O)NC(C)c2c(-n3cccc3)sc3c2CCCC3)cc(OC)c1OC (stereo unspecified) | nt | ? | 3% | ? | nt
CCN(CC)CCCOc1nc(C)nc2c1oc1ccccc12 | 18% | -2% | -4% | ? | -22%
CC1CCN(C(=O)C(C)OC(=O)CSc2ccc([N+](=O)[O-])cc2)CC1 (stereo unspecified) | nt | ? | 4% | ? | nt
CCN1C(=O)[C@@H]2[C@@H](c3ccc(-c4ccc(C(C)=O)cc4)cc3)N3CCCC[C@@]3(C(=O)OC)[C@@H]2C1=O | nt | 16µM* | -2% | 18µM* | nt
CCOc1cc(-c2nc(-c3ccc(-c4ccc(OC)cc4)nc3OC)no2)cc(OCC)c1OCC | nt | 18µM* | 2% | 10µM* | nt
COc1ccc(CN(C)C(=O)/C=C/c2ccc(S(=O)(=O)N3CCCCCC3)cc2)cc1 | nt | ? | 1% | 23µM* | nt
COCCNC(=O)c1ccccc1-c1nc(-c2ccccc2OC)no1 | 3% | -26% | 2% | -7% | -1%
Cn1c(-c2ccc(F)cc2)cc2onc(-c3c(F)cccc3Cl)c2c1=O | nt | 13µM* | 0% | ? | nt
COC(=O)[C@@]1(Cc2ccccc2)[C@H]2C(=O)N(C)C(=O)[C@H]2[C@H]2CN=C(SCC3CC3)N21 | nt | 3.7µM* | -1%[56.1 µM] | -19% | nt
CCOC(=O)c1cnc(SCc2nc(N)nc(Nc3ccc(C)cc3)n2)nc1N | -1% | 21µM* | 9% | ? | 18%
Nc1c(-c2nc(-c3ccccc3)no2)nnn1CC(=O)Nc1cccc(F)c1 | nt | ? | 0% | ? | nt
CC1(C(=O)NS(=O)(=O)Cc2ccccc2C(F)(F)F)CCN1C(=O)C/C=C/c1ccccc1 (stereo unspecified) | nt | ? | nt | 23µM* | nt
Cc1ccc(C2=Nc3ccccc3SC(c3cccc([N+](=O)[O-])c3)C2)cc1 (stereo unspecified) | 13µM* | ? | 10% | 16µM* | 5.6µM*
